Records with an inconclusive call do not appear. A number with no mark means an inactive call. Active and inactive are the calls of the source. The call rests on the fitted dose curve; in most records, active means well fitted activation curve with a large enough effect; inconclusive means small, poorly fitted or top-dose-only effect; inactive means no such curve, though single readings can be large or run the other way.
experiment: Confirmation Concentration-Response Assay for Enhancers of SMN2 Splice Variant Expression; details: HEK293 SMN2-exon7-luciferase splicing reporter, luminescence, 30-36 h; series mostly up to 46.1 µM; activation: at the top concentration
Summary of the method: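 Luciferase signal reports exon 7 inclusion from an SMN2-luciferase construct stably expressed in HEK293 cells. After 30-36 h compound exposure at 37C, One Glo reagent was added and luminescence read; sodium butyrate 4.5mM final served as control.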

Row | SMILES | activation | Potency
1 | NC(=O)C1(N2CCCCC2)CCN(c2nc(-c3ccc(Br)cc3)cs2)CC1 | -43.5% [at 22.7 µM] | –
2 | COc1ccc(OC)c(-c2csc(N3CCC(c4ccccc4)CC3)n2)c1 | -18.9% [at 22.7 µM] | –
3 | COC(=O)C1=C(C)NC(=O)/C1=C\c1cc(C)n(-c2ccccc2F)c1C | -7.59% | –
4 | O=C(NCCCNCCCNC(=O)c1ccccn1)c1ccccn1 | -12% | –
5 | Cc1[nH]c2ccccc2c1-c1nc(-c2ccc(Cl)cc2)nnc1-c1ccccc1 | 13.1% [at 22.7 µM] | –
6 | CN(Cc1ccccc1)Cc1c(F)cccc1F | -9.07% | –
7 | O=C(NCc1cccs1)C(=O)NCC1OCCCN1S(=O)(=O)c1ccccc1 (configuration not stated) | 10.3% | –
8 | COc1ccc(-c2csc(N3CCC(C(N)=O)(N4CCCCC4)CC3)n2)cc1 | -36.3% [at 22.7 µM] | –
9 | O=C1CCC(C(=O)Nc2cccc3ccccc23)N1 (configuration not stated) | 13% | –
10 | Cc1ccc(-c2csc(NC(=O)C3CCN(S(=O)(=O)c4cccs4)CC3)n2)cc1 | -64.2% [at 22.7 µM] | –
11 | CN(C)CCCN(C(=O)c1cccs1)c1nc(-c2ccccc2)cs1 | -7.7% [at 22.7 µM] | –
12 | CCOc1ccc2nc(N3CCC(C(=O)N4CCN(c5ccccn5)CC4)CC3)sc2c1 | -40.3% [at 22.7 µM] | –
13 | CCCSc1nnc2c(n1)OC(c1sccc1C)Nc1ccccc1-2 (configuration not stated) | – | 2000 nM (active)
14 | CC1CN(c2nc(-c3ccc(Br)cc3)nnc2-c2ccccc2)CC(C)N1 (configuration not stated) | -5.21% [at 9.48 µM] | –
15 | NC(=O)C1(N2CCCCC2)CCN(c2nc(-c3ccccc3)cs2)CC1 | -7.38% [at 22.7 µM] | –
16 | O=C(NCCc1cn2ccsc2n1)c1cccs1 | 1.45% | –
17 | Nc1ccccc1-c1nnn(CC(=O)N2CCCc3ccccc32)n1 | -22.5% | –
18 | NC(=O)N1c2ccccc2C=Cc2ccccc21 | -12.8% | –
19 | O=C(Nc1cccnc1)/C(N=Nc1c(Cl)cccc1Cl)=C(\O)c1ccccc1 | -12.1% | –
20 | CCOc1c(Cl)cc(C(=O)Nc2ccccc2C(=O)O)cc1Cl | – | 2820 nM (active)
21 | O=S(=O)(NC1CCCc2ccccc21)c1cnc[nH]1 (configuration not stated) | -0.677% | –
22 | c1coc(CNc2ncnc3ccccc23)c1 | -53.2% | –
23 | Clc1nc(NCc2cccs2)c2[nH]cnc2n1 | -49.8% | –
24 | Clc1ccc(-c2nnc(-c3ccc(Br)cc3)c(N3CCSCC3)n2)cc1 | -10.7% [at 9.48 µM] | –
25 | O=C(Cc1c(F)cccc1Cl)N1CCN(C(=O)c2ccco2)CC1 | -5.31% | –
26 | Clc1nc(NCc2ccco2)c2[nH]cnc2n1 | -44.5% | –
27 | CCCc1sc(N2CCCC(C(N)=O)C2)nc1-c1ccccc1 (configuration not stated) | -3.13% [at 22.7 µM] | –
